Experimental data published in PubChem BioAssay (NCATS).
Records with an inconclusive call do not appear. Values without a mark were called inactive. Activity calls are given as the source filed them. Calls come from the whole dose curve; as a rule, active = well fitted inhibition curve with a large enough effect; inconclusive = small, poorly fitted or top-dose-only effect; inactive = flat fitted curve, though single readings scatter.

assay: P-glycoprotein substrates identified in KB-8-5-11 adenocarcinoma cell line, qHTS therapeutic library screen (AID 1346987); conditions: KB-8-5-11 (P-gp overexpressing) viability, CellTiter-Glo, 72 h; series mostly up to 44.5 µM; activity change, negative = cytotoxicity: at the top concentration; note: nearly all actives have a fitted effect of over 65% in size
Description: The ATP-binding cassette transporters P-glycoprotein (P-gp) is known to limit brain penetration of many chemotherapy drugs. […] As such, we developed a high-throughput screen (HTS) to identify substrates of P-gp from a series of chemical libraries including the National Center for Advancing Translational Sciences Pharmaceutical Collection NPC, 2,816 compounds), testing a total of 10,804 compounds, most of which have known mechanisms of action. We used the CellTiter-Glo viability assay to test library compounds against the parental KB-3-1 human cervical adenocarcinoma cell line and the colchicine-selected sub-line KB-8-5-11 that over-expresses P-gp. KB-8-5-11 cells were also tested in the presence of a P-gp inhibitor (tariquidar) to assess reversability of transporter-mediated resistance. Of the tested compounds, a total of 90 P-gp substrates were identified including 55 newly identified P-gp substrates. Substrates were confirmed using an orthogonal killing assay against HEK-293 cells transfected with P-gp. As exemplars, we confirmed that […] (cyclin-dependent kinase inhibitor); AT9283, (Janus kinase 2/3 inhibitor); ispinesib (kinesin spindle protein inhibitor); gedatolisib (PKI-587, phosphoinositide 3-kinase/mammalian target of rampamycin inhibitor); GSK-690693 (AKT inhibitor); and KW-2478 (heat shock protein 90 inhibitor) were substrates , and direct ATPase stimulation was assessed. ABCG2 was also found to confer high levels of resistance to AT9283, GSK-690693 and gedatolisib, while ispinesib, AT7519 and KW-2478 were weaker substrates.
The HeLa derivative cell line, KB-3-1, and its colchicine-selected, P-gp-overexpressing subline, KB-8-5-11 were maintained in DMEM with 10% FCS and Pen/Strep with glutamine at 37 degree C in 5% CO2. For KB-8-5-11 cells, colchicine was added to the medium at a concentration of 100 ng/mL. HEK-293 cells transfected with empty vector (pcDNA) or vector containing human ABCB1 (MDR-19) or ABCG2 (R-5) have been described previously (Robey, Lin, Qiu, Chan & Bates, 2011) and were maintained in EMEM supplemented with 10% FCS, Pen/Strep and glutamine with 2 mg/ml G418 to select for the expression of the transporter. Cultures were confirmed to be free of mycoplasma infection using the MycoAlert Mycoplasma Detection Kit (Lonza, Walkersville, MD). For the screen, assay medium was identical to culture medium except for KB-8-5-11 where colchicine was excluded from the medium.
All cell lines were plated into 1536-well plates at 500 cells/well in 5 uL media. Compounds were then pinned in dose-response using a 1536-head pin tool (Kalypsis, San Diego, CA) and plates were incubated at 37 degree C in 5% CO2 for an additional 72 h. CellTiter-Glo reagent (Promega) was dispensed into the wells, incubated for 5 min and luminescence was read on a ViewLux instrument (Perkin-Elmer). Cytotoxic compounds were defined as those that yielded a curve class of -1.1, -1.2, -2.1, -2.2, -2.3, or -2.4, a maximum response of >50% and an AC50 of < 10 uM. Cherry-picked hits from screening analysis were tested with both the KB pair of cell lines, and the pcDNA (empty vector control) and MDR-19 (P-gp overexpressing) pair were tested, in the absence and presence of tariquidar.
% is set by controls: 0 for no effect and ±100 for the full control effect; potency is the fitted concentration of half-maximal effect.

Row | SMILES | outcome | activity change, negative = cytotoxicity | Potency
1 | CC(=O)O[C@@H]1[C@@H](CO)O[C@@](CO)(O[C@H]2O[C@H](COC(=O)/C=C/c3ccccc3)[C@@H](O)[C@H](O)[C@H]2O)[C@H]1O | inactive [at 17.3 µM] |  | 
2 | CC1(C)CC[C@]2(C(=O)O[C@@H]3O[C@H](CO[C@@H]4O[C@H](CO)[C@@H](O)[C@H](O)[C@H]4O[C@@H]4O[C@H](CO)[C@@H](O)[C@H](O)[C@H]4O)[C@@H](O)[C@H](O[C@@H]4O[C@H](CO)[C@@H](O)[C@H](O)[C@H]4O)[C@H]3O)CC[C@]3(C)C(=CCC4[C@@]5(C)CC[C@@H](O)[C@@](C)(C(=O)O[C@@H]6O[C@H](CO)[C@@H](O)[C@H](O)[C@H]6O)C5CC[C@]43C)[C@@H]2C1 (stereo not given in full) | inactive [at 9.29 µM] |  | 
3 | Cc1cc2c(c(=O)[nH]1)OC(C(O)CC(C)C)O2 (stereo not given) |  | -3.87% | 
4 | C[C@@H]1CC[C@@]2(OC1)O[C@H]1C[C@H]3[C@@H]4CC=C5C[C@@H](O)CC[C@]5(C)[C@H]4CC[C@]3(C)[C@H]1[C@@H]2C |  | -2.19% [at 17.3 µM] | 
5 | CC1=C(C)C(=O)OC(C(C)C2CCC3C4C5OC5C5(O)CC(OC6OC(CO)C(OC7OC(C)C(O)C(O)C7O)C(O)C6O)CC(O)C5(C)C4CCC23C)C1 (stereo not given) | inactive [at 17.3 µM] |  | 
6 | CC1=C(CCC(C)CC(=O)O)[C@@]2(C)CCCC(C)(C)C2CC1=O (stereo not given in full) |  | -2.03% | 
7 | C=C1C(=O)O[C@@H]2C[C@H](C)[C@@]3(O)C=C(C(C)=O)[C@]4(CC3C[C@H]12)C(=O)O[C@H]1C[C@@H](C)C(CCC(C)=O)=CC[C@H]14 (stereo not given in full) | inactive [at 17.3 µM] |  | 
8 | Nc1nc(-n2cc(C(=O)O)c(=O)c3cc(F)c(N4CC(O)C4)c(Cl)c32)c(F)cc1F |  | -8.8% | 
9 | CC(C)O[C@@H]1O[C@H](CO)[C@@H](O)[C@H](O)[C@H]1O |  | 6.53% | 
10 | CC1=C(C(=O)O)/C(=C/CO[C@@H]2O[C@H](COC(=O)/C=C/c3ccc(O)cc3)[C@@H](O)[C@H](O)[C@H]2O)C(O)C1 (stereo not given in full) | inactive [at 17.3 µM] |  | 
11 | CC(C)(C)Nc1nc(Nc2ccc(C(N)=O)cc2)cc(N)c1C#N |  |  | 2.06 µM (active)
12 | CC1=C(C(=O)O[C@@H]2O[C@H](COC3OCC(O)C(O)C3O)[C@@H](O)[C@H](O)[C@H]2O)C(C)(C)CCC1 (stereo not given in full) |  | -17.3% [at 17.3 µM] | 
13 | CCC(COC)n1nnc2c(Nc3ccc(OC)cc3C)nc(C)cc21 (stereo not given) |  | -17.4% | 
14 | CC(C)CN(C[C@@H](O)[C@H](Cc1ccccc1)NC(=O)O[C@@H]1CO[C@H]2OCC[C@H]21)S(=O)(=O)c1ccc(N)cc1 |  | -1.58% | 
15 | C[C@@H]1CC[C@]2(C(=O)O[C@@H]3O[C@H](CO)[C@@H](O)[C@H](O)[C@H]3O)CC[C@]3(C)C(=CCC4[C@@]5(C)C[C@@H](O)[C@H](O)[C@@](C)(C(=O)O[C@H]6[C@H](O)C[C@@]7(C)C(CC[C@]8(C)C7CC=C7[C@H]9[C@](C(=O)O[C@@H]%10O[C@H](CO)[C@@H](O)[C@H](O)[C@H]%10O)(CC[C@@H](C)[C@@]9(C)O)CC[C@]78C)[C@@]6(CO)C(=O)O)C5CC[C@]43C)[C@@H]2[C@]1(C)O (stereo not given in full) |  | 1.31% [at 9.29 µM] | 
16 | O=C(O)CCCCCC[C@H]1C(=O)NC(=O)N1CC[C@@H](O)C1CCCCC1 | inactive |  | 
17 | CC1=C(CCC(C)O[C@@H]2O[C@H](CO)[C@@H](O)[C@H](O)[C@H]2O)C(C)(C)CCC1=O (stereo not given in full) | inactive |  | 
18 | CC1(C)CCC2(C(=O)OC3OC(CO)C(O)C(O)C3O)CCC3(C)C(=CCC4C5(C)CCC(O)C(C)(C(=O)O)C5CCC43C)C2C1O (stereo not given) |  | 1.24% [at 17.3 µM] | 
19 | O=C(CC(c1ccccc1)c1ccccc1)N1CCN(C(c2ccccc2)c2ccccc2)CC1 |  |  | 16.4 µM (active)
20 | CC(=O)N[C@@H](C(=O)O[C@H]1CCC(C)(C)[C@@H]2CCC3=C(COC3=O)[C@@]12C)C(C)C |  | -3.92% | 

Row | SMILES | outcome | activity change, negative = cytotoxicity | Potency
21 | CC1C(=O)OCC2=CCN3CCC(OC(=O)C(C)(O)C1(C)O)C23 (stereo not given) | inactive |  | 
22 | CC(C)=CCC[C@](C)(O)[C@H]1CC[C@]2(C)[C@@H]1[C@H](O)CC1[C@@]3(C)CC[C@H](O)C(C)(C)[C@@H]3[C@@H](O[C@@H]3O[C@H](CO)[C@@H](O)[C@H](O)[C@H]3O[C@@H]3O[C@H](CO)[C@@H](O)[C@H](O)[C@H]3O)C[C@]12C (stereo not given in full) | inactive [at 17.3 µM] |  | 
23 | CC1CCC2(C(=O)O)CCC3(C)C(=CCC4C5(C)CCC(O)C(C)(CO)C5CCC43C)C2C1(C)O (stereo not given) |  | -2.05% [at 17.3 µM] | 
24 | CC(C)=CCC[C@](C)(O[C@@H]1O[C@H](CO[C@@H]2O[C@H](CO)[C@@H](O)[C@H](O)[C@H]2O)[C@@H](O)[C@H](O)[C@H]1O)C1CC[C@]2(C)[C@@H]1[C@H](O)CC1[C@@]3(C)CC[C@H](O[C@@H]4O[C@H](CO)[C@@H](O)[C@H](O)[C@H]4O[C@@H]4O[C@H](CO)[C@@H](O)[C@H](O)[C@H]4O)C(C)(C)[C@@H]3CC[C@]12C (stereo not given in full) |  | -1.53% [at 9.29 µM] | 
25 | CN(C)CC1CCOC1(c1ccccc1)c1ccccc1 (stereo not given) |  | -11.1% [at 17.3 µM] | 
26 | CCOC(=O)Nc1cc(-c2ccc(C)c(NS(C)(=O)=O)c2)nn2c(C)nnc12 |  |  | 14.6 µM (active)
27 | O=C(Cc1ccc(-c2ccccc2)cc1)NC1CCC1 |  | 4.74% | 
28 | C=CC/C=C\C/C=C\CCCCCCCc1cccc(O)c1C(=O)O | inactive |  | 
29 | N#Cc1ccc(-c2cnc3[nH]cc(NC(=O)c4cccnc4)c3c2)cc1 |  | -3.38% | 
30 | Cc1ccc(Cc2c(C)nc3nc(SCC(=O)NCCN4CCNCC4)nn3c2C)cc1 |  | 9.89% | 
31 | CO[C@H]1/C=C\O[C@@]2(C)Oc3c(C)c(O)c4c(O)c(c5c(nc6cc(C)ccn65)c4c3C2=O)NC(=O)/C(C)=C\C=C/[C@H](C)[C@H](O)[C@@H](C)[C@@H](O)[C@@H](C)[C@H](OC(C)=O)[C@@H]1C | inactive |  | 
32 | CCC(CC)C(=O)Nc1sc2c(c1C#N)CCC(C(C)(C)CC)C2 (stereo not given) |  | -13.3% | 
33 | CC(C)(O)C1CCC(C)(C2CCC3(C)C4CCC5C(C)(C(=O)OC6OC(CO)C(O)C(O)C6O)C(O)CC(O)C56CC46CCC23C)O1 (stereo not given) |  | -0.552% [at 17.3 µM] | 
34 | COc1cc2ncnc(Nc3ccc(O)cc3)c2cc1OC | inactive |  | 
35 | CC1CC(=O)C2=C(CCC3(O)C(O)c4c(O)cccc4C(=O)C23O)C1 (stereo not given) |  | 6.09% | 
36 | O=S(=O)(Nc1ccccn1)c1ccc(N=Cc2c(O)[nH]c3ccc4ncsc4c23)cc1 | inactive [at 9.29 µM] |  | 
37 | COC(=O)CC(O)C1OC(c2ccccc2)C(O)C1O (stereo not given) | inactive |  | 
38 | CN(C)C/C=C/C(=O)Nc1cccc(C(=O)Nc2cccc(Nc3ncc(Cl)c(-c4c[nH]c5ccccc45)n3)c2)c1 |  |  | 13 µM (active)
39 | CC(=O)N1CCN(Cc2ccc([C@H](C)Nc3nccc(N4C(=O)OC[C@@H]4C(C)C)n3)cc2)CC1 |  | -16.4% | 
40 | C=C(CO[C@@H]1O[C@H](CO[C@@H]2OC[C@](O)(CO)[C@H]2O)[C@@H](O)[C@H](O)[C@H]1O)C1Cc2cc(C(C)=O)ccc2O1 (stereo not given in full) |  | 8.42% [at 17.3 µM] | 
